Experimental data from ChEMBL document CHEMBL1157539, “Thousands of chemical starting points for antimalarial lead identification” (Nature, 2010).

Tested on: HepG2
Experiment: GSK_TCMDC: Percent inhibition of human HepG2 cell line. Test compounds present at 10uM.
Type: functional

| Structure (SMILES) | Inhibition |
| --- | --- |
| O=C(NC12CC3CC(CC(C3)C1)C2)C(=O)c1c[nH]c2ccccc12 | 16% |
| O=C(/C=C/c1ccc(C(F)(F)F)cc1)NCCCCCN1CCN(C(=O)Nc2ccc(F)c(Cl)c2)CC1 | 35% |
| COc1ccc2nccc([C@@H](O)CN3CCC(NCc4cc5ccccc5[nH]4)CC3)c2n1.O=C(O)C(=O)O | 17% |
| Cc1cc(N(C)C2CCN(CC3CCCCC3)C2)nc(Nc2ccc(Cl)cc2)n1 (stereo not given) | 0% |
| O=C(Nc1cccc(-c2ccc(-c3nc4cc(C(F)(F)F)ccc4[nH]3)s2)c1)c1c[nH]cn1 | 55% |
| Cc1c[nH]c2ccc(/C=C/C(=O)NC3CCC(CCN4CCc5ccc(C#N)cc5CC4)CC3)cc12.Cl (stereo not given) | 9% |
| COc1ccc(CNC2Cc3ccccc3C2)cc1-c1ccc(S(=O)(=O)NCCc2ccccn2)s1.O=C(O)C(F)(F)F | 11% |
| CCN(CC)CCCCNc1cc(-c2[nH]c(C(C)(C)C)nc2-c2ccc3cc(OC)ccc3c2)ccn1.O=C(O)C(F)(F)F | 23% |
| Cc1cc([N+](=O)[O-])ccc1N1CCN(CCCCNC(=O)c2ccc(NC(=O)c3ccc(Cl)cc3)cc2)CC1 | 33% |
| CCCCN(CCCC)C(=N)c1cccc2c1CCCC2.Cl | 11% |
| CCOc1ccccc1CON1C(N)=NC(N)=NC1(C)C | 66% |
| COCCNCc1ncsc1-c1ccc2c(Nc3cc(O)c(Cl)cc3F)ccnc2c1 | 0% |
| CC1CCCC(NCc2c(O)ccc3ccccc23)C1.Cl (stereo not given) | 10% |
| NC(=O)COc1c(C2CCN(CCN3CCC(CNC(=O)c4ccc(-c5ccc(C(F)(F)F)cc5)cc4)CC3)CC2)ccc2c1CCCC2 | 32% |
| O=C(Nc1ccc2c(c1)CCC2)c1cccc(N2CCN(c3ccncc3)CC2)c1.O=C(O)C(F)(F)F | 35% |
| COc1ccc2c(-c3ccccc3)noc2c1 | 0% |
| Cc1csc2nc(-c3ccccn3)nc(Nc3ccncn3)c12.O=C(O)C(F)(F)F | 47% |
| O=C(Nc1ccccc1-c1nc2ccccc2s1)C(Cl)(Cl)Cl | 12% |
| O=C([C@H]1CCCCN1c1ccc([N+](=O)[O-])c2ccccc12)N1CCN(c2ncccn2)CC1 | 50% |
| CCOc1cc(-c2nnc3[nH]c(=O)n(C)c(=O)c3n2)ccc1OC(C)C | 15% |

| Structure (SMILES) | Inhibition |
| --- | --- |
| COc1cc(NC2=C(c3ccccc3)C(=O)c3ccccc32)ccn1 | 7% |
| COc1ccc(-c2cc(C(=O)Nc3ccc4[nH]c(-c5ccccc5)nc4c3)[nH]n2)cc1.O=C(O)C(F)(F)F | 77% |
| C=CCNS(=O)(=O)c1ccc(NC(=O)C(C)Oc2ccc([N+](=O)[O-])cc2)cc1 (stereo not given) | 14% |
| O=c1cc(NCCCNCc2cccc(I)c2)[nH]c2ccccc12 | 10% |
| O=C(NCCCc1ccccc1)c1csc(C2CCCN(C(=O)c3ccc(O)c(-c4cccc5ccccc45)c3)C2)n1 (stereo not given) | 3% |
| Cc1c(NCCCNCc2cc(Cl)cc(Cl)c2Cl)[nH]c2ccccc2c1=O.Cl | 35% |
| C=CCOC(=O)N1CCC(CNCc2cccc(-c3ccc(-c4nc5cccc(C)c5[nH]4)cc3)c2)C1.O=C(O)C(F)(F)F (stereo not given) | 24% |
| O=C(Nc1ccccc1O)c1ccc(S(=O)(=O)c2ccc(Cl)cc2)cc1 | 18% |
| O=S(=O)(c1ccc(Oc2ccccc2)cc1)N(CCC(O)(C(F)(F)F)C(F)(F)F)Cc1cccc(O)c1 | 0% |
| O=C(Nc1ccc(OC(F)(F)F)cc1)Nc1ccc([N+](=O)[O-])cc1 | 41% |
| COc1cc2c(cc1C=CC(=O)N1CCN(Cc3nc(O)c4c(C)c(C)sc4n3)CC1)OC(C)C2 (stereo not given) | 0% |
| C/C=C/COc1ccc2ccccc2c1CNCCCCCCCCNCc1c(OC/C=C/C)ccc2ccccc12.CS(=O)(=O)O.O | 100% |
| Cc1ccc(Oc2ncccc2C(=O)Nc2cccc3cccnc23)c(C)c1 | 0% |
| CN1CCc2cc(NS(=O)(=O)c3ccc(-c4ccc(Cl)cc4)cc3)c(OCCCN3CCCCC3)cc2CC1.Cl | 91% |
| O=C1CC(C(=O)Nc2cccc(-c3cccc(-c4nc5ccccc5[nH]4)c3)c2)c2ccccc2N1 (stereo not given) | 0% |
| CNCCNCc1cccc(-c2ccc(-c3nc4cccc(C)c4[nH]3)cc2)c1.O=C(O)C(F)(F)F | 17% |
| COc1ccc(O)c(C(=O)c2cc(C#N)c(=O)n(-c3ccc(Oc4ccccc4)cc3)c2)c1 | 22% |
| COc1ccc(N2CCN(CCCNC(=O)c3ccc(NC(=O)c4cc(Cl)cc(Cl)c4)cc3)CC2)c(OC)c1 | 21% |
| CC(C)NCC(O)Cn1c2ccc(Br)cc2c2cc(Br)ccc21 (stereo not given) | 100% |
| CCN1CCN(CCCCNc2c3ccccc3nc3ccccc23)CC1.Cl | 22% |
